The results in this text go back to PubChem BioAssay (NCATS).

Values joined by “and” are separate entries in the source; they are usually repeats but may differ in a detail not shown here. Identical values can stand only once. Records with an inconclusive call do not appear. For some of these results: Measured potencies and affinities stand elsewhere. Active and inactive are the calls of the source.

A short description of experiment [1]: qHTS Assay for Identifying Gametocytocidal Compounds (AID 743244; active = well fitted curve in the direction sought with a large enough effect; an effect the other way counts as inactive or inconclusive;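 also: % is scaled to controls: 0 for no effect and ±100 for the full control effect; actives lower the fluorescent signal which means gametocytes are killed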). Particulars: P. falciparum 3D7 stage III-V gametocytes, alamarBlue, 72 h; max response: stronger effect = lower value. The procedure, abridged: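 Stage III-V P. falciparum 3D7 gametocytes, 20,000 per well, were exposed to compounds for 72 h at 37C, 5% CO2. AlamarBlue was then added for 24 h and viability was read as fluorescence at Ex 525/Em 598 nm.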
(In general: qHTS replaces the single test concentration by a dilution series.)

The conditions of experiment [2]: Ebola virus entry assay, green fluorescence channel.
The conditions of experiment [3]: Ebola virus entry assay, blue channel fluorescence.
The conditions of experiment [4]: Ebola virus entry assay, ratio channel.
A short description of experiment [5]: qHTS profiling for inhibitors of Plasmodium falciparum (3D7) proliferation (AID 743322).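 Also: infected erythrocytes exposed to compound for 72 h before lysis; 100% = DMSO vehicle wells and 0% = 0.29 µM artemisinin.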 To be noted: P. falciparum 3D7 proliferation; at 28.7 µM (top of the series). The procedure, abridged: (§1)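 Parasite DNA was quantified by SYBR Green I fluorescence (ex 485, em 535 nm) after overnight lysis in saponin/Triton buffer at room temperature. Cultures at 0.3% parasitemia and 2.5% hematocrit were first exposed to compound for 72 h at 37 C; signals were normalised to artemisinin (0.29 uM) and vehicle wells.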

Experiment [6] can be described thus: qHTS profiling for inhibitors of Plasmodium falciparum (DD2) proliferation (AID 743323). Particulars: lower = more inhibition; at 28.7 µM (top of the series). The procedure, abridged: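 P. falciparum Dd2-infected erythrocytes (0.3% parasitemia, 2.5% hematocrit) exposed 72 h at 37 C, 5% CO2. Lysis with SYBR Green, overnight at room temperature, fluorescence 485/535 nm; normalized to 0.29 uM artemisinin and DMSO.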

Experiment [7] is described as follows: qHTS profiling for inhibitors of Plasmodium falciparum (HB3) proliferation (AID 743324; active = well fitted curve in the direction sought with a large enough effect; an effect the other way counts as inactive or inconclusive;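 also: 100% = DMSO vehicle wells and 0% = artemisinin-treated control wells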). To be noted: Plasmodium falciparum HB3 blood-stage proliferation; at 28.7 µM (top of the series). The procedure, abridged: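 SYBR Green fluorescence (485 ex/535 em) of lysed cultures, incubated overnight at room temperature in the dark, quantifies parasite DNA. Infected erythrocytes at 0.3% parasitemia and 2.5% hematocrit were exposed 72 h; values normalized to DMSO and 0.29 uM artemisinin controls.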

Experiment [8] is described as follows: qHTS profiling of the MIPE4 collection as inhibitors of Plasmodium falciparum (3D7) proliferation (AID 743344).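 Also: scaled between DMSO vehicle wells and 0.29 µM artemisinin as full inhibition.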 To be noted: P. falciparum 3D7 in erythrocytes, SYBR Green DNA fluorescence, 72 h; at 28.5 µM (top of the series) unless noted. The procedure, abridged: as §1
Experiment [9] can be described thus: qHTS profiling of the MIPE4 collection as inhibitors of Plasmodium falciparum (DD2) proliferation (AID 743345). Particulars: P. falciparum Dd2 in erythrocytes, SYBR Green DNA, 72 h; at 28.5 µM (top of the series) unless noted. The procedure, abridged: as §1
Experiment [10] can be described thus: qHTS profiling of the MIPE4 collection as inhibitors of Plasmodium falciparum (DD2) proliferation (Rep 2) (AID 743346). Particulars: P. falciparum Dd2 in erythrocytes, SYBR Green DNA, 72 h; at 28.5 µM (top of the series) unless noted. The procedure, abridged: as §1
Experiment [11] can be described thus: qHTS profiling of the MIPE4 collection as inhibitors of Plasmodium falciparum (HB3) proliferation (AID 743347).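 Also: plate controls were DMSO vehicle wells for no effect and artemisinin wells for full effect.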 Particulars: P. falciparum HB3 in erythrocytes, SYBR Green DNA, 72 h; at 28.5 µM (top of the series) unless noted. The procedure, abridged: as §1
Experiment [12] in a line: qHTS assay for small molecule agonists of the antioxidant response element (ARE) signaling pathway measured by Nrf2-dependant transcriptional activity - cell viability counter screen (AID 720653; active = well fitted curve in the direction sought with a large enough effect in the repeat runs; an effect the other way counts as inactive or inconclusive; also: % is scaled to controls: 0 for no effect and ±100 for the full control effect). Particulars: ARE-bla HepG2 viability, CellTiter-Glo ATP luminescence, 16 h; max response: stronger effect = lower value. The procedure, abridged:
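Cytotoxicity counter screen: intracellular ATP quantified by CellTiter-Glo luminescence in the same ARE-bla HepG2 plates, after 16 h compound exposure and a 2 h beta-lactamase substrate step.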

The nature of experiment [13]: qHTS assay for cell viability of HEK293 cells (AID 743288; active = well fitted curve in the direction sought with a large enough effect; an effect the other way counts as inactive or inconclusive; also: % is scaled to controls: 0 for no effect and ±100 for the full control effect; nearly all actives have a fitted effect of over 50% in size). Particulars: ATP luminescence (CellTiter-Glo), 18 h; max response: stronger effect = lower value. The procedure, abridged: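 Readout is luciferase-coupled ATP content (CellTiter-Glo luminescence, 30 min room temperature) as a measure of metabolically competent cells. Parental HEK293 cells were plated 5 h or more before compound addition, then treated 18 h at 37 C.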

The conditions of experiment [14]: Ebola virus entry assay, green fluorescence channel. This is another data set of the same source.
The conditions of experiment [15]: Ebola virus entry assay, ratio channel readout.
For efficacy in this document: 0% is about no effect.

As to `Cc1ccc2c(n1)Oc1ccc(C(C)C(=O)OCC(=O)N(C)C)cc1C2` (stereo unspecified), in experiment [1], the max response is 42.6% (inactive) and 2.17% (inactive). Besides, the efficacy in experiment [2] was -14% (inactive) and -11.2% (inactive). The call in [3] and in [4] was inactive.

As for `COC1(CS(=O)c2ccccc2)CCN(CCc2c[nH]c3ccc(F)cc23)CC1` (stereo unspecified), in experiment [5], the remaining parasite growth % (stronger effect = lower value) turned out to be 23.6%. For the same compound, in experiment [6], the activity, percent of control amounted to 44.5%. For the same compound, in experiment [7], the remaining proliferation (% of control), lower = more inhibition was found to be 10%. Further, the parasite growth, % of DMSO control in [8] stood at 36.7%. The parasite growth remaining, % of DMSO control (lower = more inhibition) in [9] came out at 55.9%. Moreover, in [10], the parasite growth, % of control (lower = inhibition) was 66.8%. The compound also had a growth, % of control in experiment [11] of 35.7%.

Consider `N[C@@H](Cc1ccc(Oc2cc(I)c(O)c(I)c2)c(I)c1)C(=O)O`, for which the max response in experiment [1] was -7.97% (inactive). Further, in [2], the efficacy is -32% (inactive). For the same compound, the result in experiment [3] and in experiment [4] was inactive.

For the compound `O=C(O)C(=O)c1cn(Cc2ccccc2)c2ccc(-c3ccc(OC(F)(F)F)cc3)cc12`, the max response in experiment [1] was 14.9% (inactive). In addition, in [5], the remaining parasite growth % (stronger effect = lower value) was 110%. Further, the activity, percent of control in [6] turned out to be 90.7%. Moreover, in experiment [7], the remaining proliferation (% of control), lower = more inhibition turned out to be 30.7%. In [8], this compound gave a parasite growth, % of DMSO control of 222%. In [10], this compound yielded a parasite growth, % of control (lower = inhibition) of 77.4%. Further, the growth, % of control in experiment [11] worked out at 506%.

For `Cc1cc(SCc2sc(-c3ccc(C(F)(F)F)c(F)c3)nc2C)ccc1OCC(=O)O`, the max response in [12] was -1.47% (inactive); in experiment [1], 27.5% (inactive); in experiment [13] it was -13% (inactive). The remaining parasite growth % (stronger effect = lower value) in [5] was found to be 101%. For the same compound, the activity, percent of control in experiment [6] was 90.7%. The remaining proliferation (% of control), lower = more inhibition in experiment [7] came out at 82.6%. This compound also gave a parasite growth, % of DMSO control in [8] of 66.7%. The same compound came in with a parasite growth remaining, % of DMSO control (lower = more inhibition) in experiment [9] of 88.1%. In experiment [10], this compound had a parasite growth, % of control (lower = inhibition) of 50.9%. Besides, the growth, % of control in experiment [11] is 87.4%.

With `COc1ccc(Cc2nccc3cc(OC)c(OC)cc23)cc1OC`, in experiment [1], the max response is 8.87% (inactive) and -8.15% (inactive). Further, the efficacy in experiment [2] was 13% (inactive). Moreover, the call in [3] and in [4] was inactive.

Regarding `Cn1cc(C2=C(c3cn(C4CCN(Cc5ccccn5)CC4)c4ccccc34)C(=O)NC2=O)c2ccccc21`, in [5], the remaining parasite growth % (stronger effect = lower value) was 94.2%. Further, in experiment [6], the activity, percent of control turned out to be 70%. In [8], this compound yielded a parasite growth, % of DMSO control of 11.5%. This compound also displayed a parasite growth, % of control (lower = inhibition) in experiment [10] of 21.1%. The same compound displayed a growth, % of control in [11] of 6.8%. Besides, the efficacy in experiment [2] is 36.4% (inactive). Besides, the compound was called inactive in experiment [3] and in [4].

On to `NCCc1cc(O)c(O)cc1O`, for which the max response in experiment [1] is 0.974% (inactive). The efficacy in experiment [2] is -42% (inactive). The concentration at half-maximal activity (AC50) (in general, the concentration at which the activity in the assay is half-maximal) in experiment [3] is 25.1 µM (active). Further, the outcome in experiment [4] was inactive.

For the compound `Cc1sc2c(c1C)C(c1ccc(Cl)cc1)=N[C@@H](CC(=O)OC(C)(C)C)c1nnc(C)n1-2`, the max response in [1] was -19.5% (inactive). In addition, the remaining parasite growth % (stronger effect = lower value) in [5] amounted to 4.84%. In addition, the activity, percent of control in experiment [6] is 14.6%. Besides, the remaining proliferation (% of control), lower = more inhibition in experiment [7] was -1.43%. Further, in experiment [8], the parasite growth, % of DMSO control stood at 16.3%. Further, the parasite growth, % of control (lower = inhibition) in experiment [10] was 29.2%. The growth, % of control in experiment [11] is 12.7%.

`CS(=O)c1ccc(-c2nc(-c3ccc(F)cc3)c(-c3ccncc3)[nH]2)cc1` (stereo unspecified): the remaining parasite growth % (stronger effect = lower value) in experiment [5] worked out at 64.7%. The activity, percent of control in [6] came out at 56.4%. This compound yielded a parasite growth, % of control (lower = inhibition) in [10] of 30.3% [at 57.5 µM].

In the case of `CC(C)=CC1C(C(=O)OCc2cccc(Oc3ccccc3)c2)C1(C)C` (stereo unspecified), the max response in experiment [1] is 5.27% (inactive). Moreover, the efficacy in [2] is -13.4% (inactive). Moreover, the outcome in experiment [3] and in experiment [4] was inactive.

For `CC(=O)Nc1cc([As](=O)(O)O)ccc1O`, in [1], the max response is 0.387% (inactive). Moreover, the efficacy in experiment [2] was 15.5% (inactive). In addition, the compound was classed as inactive in experiment [3] and in experiment [4].

`Cn1c(CCCC(=O)O)nc2cc(N(CCCl)CCCl)ccc21`: the max response in experiment [1] was -0.45% (inactive). Further, the remaining parasite growth % (stronger effect = lower value) in experiment [5] was 92.7%. Further, in experiment [6], the activity, percent of control was determined as 105%. This compound had a parasite growth, % of DMSO control in [8] of 97.1%. This compound also registered a parasite growth, % of control (lower = inhibition) in [10] of 85.2%. In [11], this compound showed a growth, % of control of 104%. The result in experiment [14], in experiment [15], in [3] and in [4] was inactive.
